Here are results for 38 compounds from the supplement of paper PMC11219838.

The assay relates to Meloidogyne hapla J2. As to the kind of experiment: proportion of mobile M. hapla J2 relative to DMSO control (fraction of DMSO control); higher = more viable, less nematicidal, active = 0.7 or less. The note with it: 60 µM; 5 days; temperature: 20 °C. The procedure, abridged:
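Two biological replicates were run and averaged, each on 96-well plates in which about 25 M. hapla J2 sat in distilled water per well. Compound was pinned in to give 60 µM final and 0.6% v/v DMSO, and the sealed plates were shaken at 200 rpm and 20 °C for 5 days before 2 µL 1 M NaOH was added. Mobility was scored microscopically and divided by the mean from the plate's DMSO-only wells, of which there were eight.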
Turning to `Cc1ccc(OCc2nc(-c3ccccn3)no2)cc1C`, the “proportion of mobile M. hapla J2” value was 1.01 (inactive).
On to `Cc1ccc(-c2noc(COc3ccccc3C)n2)cc1`, for which the “proportion of mobile M. hapla J2” value is 1.01 (inactive).
Regarding `O=C(CSc1nnc(-c2ccco2)o1)Nc1ccc(Br)cc1`, the “proportion of mobile M. hapla J2” value is 1.05 (inactive).
Regarding `COc1ccc(Cl)cc1-c1noc(-c2ccccc2C)n1`, the “proportion of mobile M. hapla J2” value was 0.93 (inactive).
With `Cc1cc(C)c(CSc2nnc(-c3ccccc3)o2)c(C)c1`, the “proportion of mobile M. hapla J2” value is 0.962 (inactive).
In the case of `COc1ccc(-c2noc(COc3ccc(Br)c(C)c3)n2)cc1`, the “proportion of mobile M. hapla J2” value was 0.972 (inactive).
As to `Cc1cccc(-c2noc(-c3cc(Cl)ccc3Cl)n2)c1`, the “proportion of mobile M. hapla J2” value was 1.08 (inactive).
Consider `Cc1cc(OCc2nc(-c3ccccc3)no2)cc(C)c1Cl`, for which the “proportion of mobile M. hapla J2” value was 1.05 (inactive).
Turning to `O=C(CSc1nnc(-c2ccccc2Cl)o1)c1ccc2c(c1)CCCC2`, the “proportion of mobile M. hapla J2” value is 0.914 (inactive).
`CCn1c(SCc2ccc(OC)cc2)nnc1-c1ccco1`: the “proportion of mobile M. hapla J2” value was 0.611 (active).
In the case of `COc1ccc(Cl)cc1-c1nnc(SCC(=O)Nc2nccs2)o1`, the “proportion of mobile M. hapla J2” value was 0.826 (inactive).
The value for `COc1ccc(-c2noc(C34CC5CC(CC(C5)C3)C4)n2)cc1` was 1.04 (inactive); that for `COc1nc2ccc(C)cc2cc1-c1noc(-c2cccnc2)n1` was 0.972 (inactive); that for `Clc1ccc(-c2nnc(SCc3ccccc3)o2)c(Cl)c1` was 0.957 (inactive).
On to `CCOc1ccc(NC(=O)CSc2nnc(-c3ccccc3Cl)o2)cc1`, for which the “proportion of mobile M. hapla J2” value is 0.974 (inactive).
Consider `Cc1cc(OCc2nc(-c3ccc(NC(=O)c4ccc5c(c4)OCO5)cc3)no2)ccc1Cl`, for which the “proportion of mobile M. hapla J2” value is 0.843 (inactive).
Regarding `O=C(CSc1nnc(-c2ccc(Cl)cc2)o1)Nc1ccccc1C(F)(F)F`, the “proportion of mobile M. hapla J2” value was 0.752 (inactive).
The figure for `O=C(CSc1nnc(-c2cccc(Br)c2)o1)N1CCCCC1` is 0.915 (inactive); for `CC(Oc1ccccc1)c1nc(-c2cccnc2)no1` (stereo not drawn) it is 1.06 (inactive).
Consider `c1ccc(COc2cccc(-c3nc(-c4ccncc4)no3)c2)cc1`, for which the “proportion of mobile M. hapla J2” value is 0.915 (inactive).
For the compound `Cc1cc(C)cc(OCc2nc(-c3cc(C)nc4ccccc34)no2)c1`, the “proportion of mobile M. hapla J2” value is 1.02 (inactive).
With `CCOc1ccccc1-c1nnc(SCC(=O)Nc2nc(C)cs2)o1`, the “proportion of mobile M. hapla J2” value is 0.993 (inactive).
The value for `Clc1ccc(CSc2nnc(-c3ccccc3)o2)c(Cl)c1` was 1.03 (inactive); that for `O=C(CSc1nnc(-c2ccc(Cl)cc2)o1)c1ccccc1` was 0.772 (inactive); that for `COc1ccccc1CC(=O)Nc1ccc(-c2noc(-c3ccc(Cl)cc3)n2)cc1` was 0.938 (inactive).
The value for `Cc1ccc(-c2nc(-c3ccc4c(c3)OCO4)no2)cc1` was 1 (inactive); that for `Cc1cccc(-c2noc(COc3ccccc3Cl)n2)c1` was 0.894 (inactive); that for `COc1ccc(-c2nnc(SCc3ccccc3C)o2)cc1` was 0.942 (inactive).
For the compound `CCOc1cc(-c2nc(-c3ccc(C)nc3OC)no2)cc(OCC)c1OCC`, the “proportion of mobile M. hapla J2” value is 0.628 (active).
The figure for `Clc1ccc(OCc2nc(-c3cccs3)no2)cc1` is 0.923 (inactive); for `c1ccc(-c2noc(COc3cccc4ccccc34)n2)nc1` it is 0.936 (inactive).
Take `COc1ccc(C(=O)CSc2nnc(-c3cccc4ccccc34)o2)cc1`: the “proportion of mobile M. hapla J2” value was 0.929 (inactive).
Take `Cc1ccc(-c2nc(-c3cccnc3)no2)cc1Cl`: the “proportion of mobile M. hapla J2” value was 1.02 (inactive).
As to `Cc1ccc(-c2noc(-c3ccccc3C)n2)cc1`, the “proportion of mobile M. hapla J2” value was 1.04 (inactive).
The figure for `Fc1cccc(-c2nc(-c3cccnc3)no2)c1` is 1.08 (inactive); for `Cc1ccc(OCc2nc(-c3cccnc3)no2)c(Br)c1` it is 0.992 (inactive); for `C=C(C)COc1ccc(-c2nc(-c3cccnc3)no2)cc1` it is 0.919 (inactive).
Take `COc1ccc(-c2noc(COc3ccc(Cl)cc3Cl)n2)cc1`: the “proportion of mobile M. hapla J2” value was 0.874 (inactive).
